Reference: PubChem BioAssay AID1159580 (chemical genetic matrix, 2015)
Screen size: about 5,500 compounds; about 2,000 (36%) were called active. Not shown: some 18% with an inconclusive outcome. Rule as the data show it: active = normalized growth mostly below about 0.91 (no sharp cut-off); inconclusive = no clear call, values can overlap the other calls; inactive = mostly above about 0.92. This is one part of the list.

Experiment: chemical genetic growth profiling, strain panel (AID 1159580);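 also: tested at 20 µM; growth read once vehicle control cultures reached saturation at 30 °C; 1 = growth at the plate median or of vehicle wells; lower values mean less growth of the strain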
Conditions: S. cerevisiae deletion strains, growth OD
[1] = locus YDL101C, strain DUN1, hits give low values
[2] = locus YHR030C, strain SLT2, hits give low values

Measured: normalized growth

CC(C)(C)NC(=S)N/N=C\c1ccccc1O
inactive: locus YAR019C, strain CDC15, hits give low values 0.954 | locus YBL105C, strain PKC1, hits give low values 0.957 | locus YBR135W, strain CKS1, hits give low values 0.958 | locus YBR136W, strain MEC1, hits give low values 0.958 | locus YBR160W, strain CDC28, hits give low values 0.947 | locus YDL017W, strain CDC7, hits give low values 0.96 | locus YDL028C, strain MPS1, hits give low values 0.951 | [1] 0.964 | locus YDL108W, strain KIN28, hits give low values 0.947 | locus YDL132W, strain cdc53, hits give low values 0.95 | locus YDL214C, strain PRR2, hits give low values 0.924 | locus YDR052C, strain DBF4, hits give low values 0.97 | locus YDR054C, strain cdc34, hits give low values 0.943 | locus YDR226W, strain ADK1, hits give low values 0.961 | locus YDR477W, strain SNF1, hits give low values 0.876 | locus YER123W, strain YCK3, hits give low values 0.848 | locus YER133W, strain GLC7, hits give low values 0.882 | locus YFL009W, strain cdc4, hits give low values 0.928 | locus YFL029C, strain CAK1, hits give low values 0.947 | locus YFR003C, strain YPI1, hits give low values 0.955 | locus YFR019W, strain FAB1, hits give low values 0.95 | locus YFR028C, strain CDC14, hits give low values 0.957 | locus YGR040W, strain KSS1, hits give low values 0.875 | locus YGR052W, strain FMP48, hits give low values 0.954 | locus YGR092W, strain DBF2, hits give low values 0.692 | [2] 0.901 | locus YHR079C, strain IRE1, hits give low values 0.806 | locus YHR082C, strain KSP1, hits give low values 0.931 | locus YHR205W, strain SCH9, hits give low values 0.972 | locus YIL147C, strain SLN1, hits give low values 0.953 | locus YJL095W, strain BCK1, hits give low values 0.941 | locus YJL128C, strain PBS2, hits give low values 0.949 | locus YJL157C, strain FAR1, hits give low values 0.891 | locus YJR016C, strain ILV3, hits give low values 0.954 | locus YJR066W, strain TOR1 (second series), hits give low values 0.878 | locus YJR066W, strain TOR1, hits give low values 0.789 | locus YKL048C, strain ELM1, hits give low values 0.947 | locus YKL067W, strain YNK1, hits give low values 0.897 | locus YKL101W, strain HSL1, hits give low values 0.917 | locus YKL193C, strain SDS22, hits give low values 0.951 | locus YKL203C, strain TOR2, hits give low values 0.968 | locus YLR113W, strain HOG1, hits give low values 0.915 | locus YLR133W, strain CKI1, hits give low values 0.926 | locus YLR403W, strain SFP1, hits give low values 0.867 | locus YML070W, strain DAK1, hits give low values 0.902 | locus YMR001C, strain CDC5, hits give low values 0.95 | locus YMR205C, strain PFK2 (second series), hits give low values 0.941 | locus YMR277W, strain FCP1, hits give low values 0.93 | locus YNL006W, strain LST8, hits give low values 0.945 | locus YNL020C, strain ARK1, hits give low values 0.903 | locus YNL161W, strain CBK1, hits give low values 0.955 | locus YNL183C, strain NPR1, hits give low values 0.955 | locus YNL207W, strain RIO2, hits give low values 0.954 | locus YNL222W, strain SSU72, hits give low values 0.944 | locus YNL307C, strain MCK1 (second series), hits give low values 0.841 | locus YOL078W, strain AVO1, hits give low values 0.955 | locus YOL136C, strain PFK27, hits give low values 0.904 | locus YOR061W, strain CKA2, hits give low values 0.882 | locus YOR119C, strain RIO1, hits give low values 0.909 | locus YOR231W, strain MKK1, hits give low values 0.828 | locus YOR329C, strain SCD5, hits give low values 0.959 | locus YPL031C, strain PHO85, hits give low values 0.867 | locus YPL153C, strain RAD53, hits give low values 0.865 | locus YPL204W, strain HRR25, hits give low values 0.837 | locus YPL209C, strain IPL1, hits give low values 0.941 | locus YPL256C, strain CLN2, hits give low values 0.949 | locus YPR025C, strain CCL1, hits give low values 0.954 | locus YPR106W, strain ISR1, hits give low values 0.968 | locus YPR111W, strain DBF20, hits give low values 0.949 | strain NNK1, hits give low values 0.967 | strain TSCII, hits give low values 0.94

Cc1cc(Br)c(NC(=O)C(Cl)(Cl)Cl)c(Br)c1
active: locus YAL013W, strain DEP1, hits give low values 0.917 | locus YBR229C, strain ROT2, hits give low values 0.911 | locus YGR078C, strain PAC10, hits give low values 0.905 | [2] 0.592 | locus YHR087W, strain rtc3, hits give low values 0.899 | locus YLR039C, strain RIC1, hits give low values 0.538 | locus YLR058C, strain SHM2 (second series), hits give low values 0.907 | locus YLR085C, strain ARP6, hits give low values 0.73 | locus YLR262C, strain YPT6, hits give low values 0.579 | locus YMR219W, strain ESC1, hits give low values 0.933 | locus YMR307W, strain GAS1, hits give low values 0.648 | locus YNL322C, strain KRE1, hits give low values 0.94 | locus YOL006C, strain TOP1, hits give low values 0.615
inactive: [1] 0.936 | locus YDR150W, strain NUM1, hits give low values 0.909 | locus YEL061C, strain CIN8, hits give low values 0.93 | locus YJR043C, strain POL32, hits give low values 0.927 | locus YJR075W, strain HOC1, hits give low values 0.923 | locus YKL190W, strain CNB1, hits give low values 0.958 | locus YML094W, strain GIM5, hits give low values 0.944 | locus YMR263W, strain SAP30, hits give low values 0.96 | locus YNL153C, strain GIM3, hits give low values 0.947 | locus YNL298W, strain CLA4 (second series), hits give low values 0.875 | locus YNR030W, strain Alg12, hits give low values 0.938 | locus YPL055C, strain LGE1, hits give low values 0.919 | locus YPL241C, strain CIN2, hits give low values 0.939 | locus YPR135W, strain CTF4, hits give low values 0.736
